Eight compounds from PubChem BioAssay (Tox21) can be followed below.

The structures appear in SMILES notation. Values joined by “and” are separate entries in the source; they are usually repeats but may differ in a detail not shown here. Equal entries are not always repeated. A number with no mark means an inactive call. Results filed as inconclusive are left out. Active and inactive are the calls of the source. Unless noted, calls follow the shape of the dose curve; as a rule, active = well fitted curve in the direction sought with a large enough effect in the repeat runs; inconclusive = weak or mixed curves; inactive = no such curve, though single readings can be large; an effect the other way counts as inactive or inconclusive.

Assay [1] is described as follows: qHTS assay for small molecule agonists of the p53 signaling pathway (AID 651631; calls by dose curve; also: nearly all actives have a fitted effect of over 15% in size; also: potency is read from the fitted curve at half-maximal effect). An outline of the steps:
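HCT-116 cells carrying a stable p53 response element–beta-lactamase reporter were plated, rested 5 h at 37 °C, then exposed to compound in DMSO for 16 h at 37 °C; reporter activity was read as FRET substrate fluorescence after 2 h at room temperature.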
For orientation: In qHTS, concentration-response curves come from the screen itself.

Assay [2] can be described thus: qHTS assay for small molecules that induce genotoxicity in human embryonic kidney cells expressing luciferase-tagged ATAD5 (AID 651632). Also: nearly all actives have a fitted effect of over 15% in size. A digest of the protocol:
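Luminescence read-out: after 16 hr compound exposure at 37C, ATAD5-luciferase HEK293T cells received Amplite, 30 min RT, then CCD imaging. A rise in signal marks genotoxic stress.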

Assay [3] is described as follows: qHTS assay for small molecule agonists of the p53 signaling pathway - cell viability (AID 651633; calls by dose curve; also: series mostly up to about 83 µM; nearly all actives have a fitted effect of over 30% in size). An outline of the steps: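 p53RE-bla cells were treated with compound for 16 hours at 37 C. Cytotoxicity was then measured as CellTiter-Glo luminescence after 30 min at room temperature.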
A short description of assay [4]: qHTS assay for small molecules that induce genotoxicity in human embryonic kidney cells expressing luciferase-tagged ATAD5 - cell viability (AID 651634; calls by dose curve; also: nearly all actives have a fitted effect of over 25% in size; also: potency is read from the fitted curve at half-maximal effect). A digest of the protocol:
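HEK293T ATAD5-luc cells, 2,000/well; compound 15.5 hr, 37C/5% CO2; CellTiter-Fluor 30 min, 37C; fluorescence read.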

Assay [5] in a line: qHTS assay for small molecule disruptors of the mitochondrial membrane potential (AID 720635). Also: potency is read from the fitted curve at half-maximal effect. An outline of the steps:
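HepG2 cells exposed to compound 1 hr at 37C, then Mito-MPS dye 30 min. Ratio read of aggregate (540/590 nm) versus monomer (490/535 nm) fluorescence.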

A short description of assay [6]: qHTS assay to test for compound auto fluorescence at 590 nm (red) in HepG2 cells (AID 720674). A digest of the protocol: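 Fluorescence at 590 nm emission following 540 nm excitation was recorded from HepG2 wells one hour after compound transfer, with DMSO-only wells as vehicle and Rose Bengal sodium equivalency as the scale.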
The nature of assay [7]: qHTS assay to test for compound auto fluorescence at 535 nm (green) in HepG2 cells (AID 720675).
The nature of assay [8]: qHTS assay to test for compound auto fluorescence at 590 nm (red) in HEK293 cells (AID 720679). An outline of the steps:
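Red channel, Ex/Em 540/590nm; signal expressed as equivalency to Rose Bengal sodium. HEK293, 2,000 cells/well, 10% dialyzed FBS; 23 nL compound pinned after 4-5 hr attachment; overnight 37C/5% CO2 before reading.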

Assay [9] in a line: qHTS assay to test for compound auto fluorescence at 535 nm (green) in HEK293 cells (AID 720680).
The nature of assay [10]: qHTS assay to test for compound auto fluorescence at 460 nm (blue) in HEK293 cell free culture (AID 720681). A digest of the protocol: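 Compounds were added to cell-free DMEM with 10% FBS and fluorescence read directly. The blue channel used 405 nm excitation and 460 nm emission, with triamterene as the reference fluorophore.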
Assay [11] is described as follows: qHTS assay to test for compound auto fluorescence at 535 nm (green) in HEK293 cell free culture (AID 720682). An outline of the steps:
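Read-out: 485/535 nm fluorescence intensity, calibrated against fluorescein. Medium only (DMEM + 10% FBS, no cells); test compound or DMSO vehicle added by pintool before plate reading.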

The nature of assay [12]: qHTS assay to test for compound auto fluorescence at 590 nm (red) in HEK293 cell free culture (AID 720683). An outline of the steps: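 Cell-free wells of DMEM with 10% FBS received compound, and intrinsic fluorescence was read at excitation/emission 540/590 nm. Values expressed as equivalence to Rose Bengal sodium.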
A short description of assay [13]: qHTS assay to test for compound auto fluorescence at 590 nm (red) in HepG2 cell free culture (AID 720684). A digest of the protocol:
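Auto fluorescence equivalency versus Rose Bengal sodium, red channel Ex/Em 540/590 nm; compounds in cell-free MEM/10% FBS; DMSO vehicle control.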

Assay [14] in a line: qHTS assay to test for compound auto fluorescence at 460 nm (blue) in HepG2 cell free culture (AID 720685). A digest of the protocol:
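Cell-free plates of MEM plus 10% FBS received 23 nL compound or DMSO vehicle; blue-channel (405/460 nm) intensity scored against triamterene as reference fluorophore.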

Assay [15] is described as follows: qHTS assay to test for compound auto fluorescence at 535 nm (green) in HepG2 cell free culture (AID 720686).
The nature of assay [16]: qHTS assay to test for compound auto fluorescence at 460 nm (blue) in HepG2 cells (AID 720687). A digest of the protocol:
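HepG2 cells in MEM with 10% FBS, attached overnight at 37 C, were exposed to compound or DMSO for 1 hr at 37 C, 5% CO2. Blue fluorescence was read at 405/460 nm, with triamterene as reference fluorophore.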

Assay [17] in a line: qHTS assay for small molecule disruptors of the mitochondrial membrane potential - cell viability (AID 720634; calls by dose curve;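 also: human HepG2 liver cancer cells; series mostly up to about 83 µM; nearly all actives have a fitted effect of over 20% in size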). A digest of the protocol:
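Luminescence from CellTiter-Glo (ATP content) gave viability in HepG2 cells, read in the same wells as the MMP dye assay after 1 hr compound exposure at 37 C.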

The nature of assay [18]: qHTS assay to test for compound auto fluorescence at 460 nm (blue) in HEK293 cells (AID 720678). A digest of the protocol: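 Blue read-out at excitation 405 nm and emission 460 nm follows overnight compound exposure of HEK293 cells at 37C in 5% CO2. Activity is given as auto fluorescence equivalency to triamterene.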
Assay [19] has as its target Glucocorticoid receptor (Homo sapiens) (UniProt P04150). The experiment in a line: qHTS assay to identify small molecule agonists of the glucocorticoid receptor (GR) signaling pathway (AID 720691; active = well fitted activation curve with a large enough effect in the signal ratio in the repeat runs, not every such curve was filed as active; the % refers to the signal ratio; also: potency is read from the fitted curve at half-maximal effect). A digest of the protocol: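 HeLa GR-bla reporter line; cells pre-incubated 4 h, compound in DMSO 18 h at 37 C; LiveBLAzer B/G FRET substrate 2 h RT; fluorescence intensity read-out.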

For assay [20] the target is unchanged. The experiment in a line: qHTS assay to identify small molecule antagonists of the glucocorticoid receptor (GR) signaling pathway (AID 720692; active = well fitted inhibition curve with a large enough effect in the signal ratio in the repeat runs, not every such curve was filed as active; the % refers to the signal ratio; also: potency is read from the fitted curve at half-maximal effect). An outline of the steps:
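Read-out: beta-lactamase FRET substrate fluorescence, 2 h at room temperature, in HeLa cells stably carrying a GRE-driven bla reporter. Compounds were co-incubated with 5 nM dexamethasone agonist (final) for 18 h at 37 C.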

Chain of Glucocorticoid receptor (Homo sapiens) (P04150 whole entry, looked up): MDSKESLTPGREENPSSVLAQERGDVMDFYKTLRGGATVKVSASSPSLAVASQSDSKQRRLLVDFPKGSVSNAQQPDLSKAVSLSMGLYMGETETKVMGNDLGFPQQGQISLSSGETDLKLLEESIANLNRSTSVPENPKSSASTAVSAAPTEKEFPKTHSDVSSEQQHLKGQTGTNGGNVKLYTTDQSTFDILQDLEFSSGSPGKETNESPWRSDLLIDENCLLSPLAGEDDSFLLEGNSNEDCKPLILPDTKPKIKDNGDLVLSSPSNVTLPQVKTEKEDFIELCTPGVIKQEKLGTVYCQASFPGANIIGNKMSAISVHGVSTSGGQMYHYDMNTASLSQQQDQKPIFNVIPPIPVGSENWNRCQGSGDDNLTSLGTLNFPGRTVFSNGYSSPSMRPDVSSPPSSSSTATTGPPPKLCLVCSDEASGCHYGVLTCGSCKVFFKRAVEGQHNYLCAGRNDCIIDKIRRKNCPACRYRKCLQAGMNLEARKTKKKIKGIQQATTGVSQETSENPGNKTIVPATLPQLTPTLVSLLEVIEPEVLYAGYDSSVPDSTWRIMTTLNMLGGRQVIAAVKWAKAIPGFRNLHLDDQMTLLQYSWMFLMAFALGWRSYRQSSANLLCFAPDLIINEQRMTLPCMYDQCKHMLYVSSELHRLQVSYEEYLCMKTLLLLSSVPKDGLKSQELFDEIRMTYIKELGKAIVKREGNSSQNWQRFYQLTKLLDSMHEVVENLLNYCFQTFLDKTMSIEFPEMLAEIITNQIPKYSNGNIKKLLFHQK

For `O=C1c2ccccc2C(=O)N1SC(Cl)(Cl)Cl`, the Potency was 8.51 µM (active) and 4.33 µM (active) in assay [1]; 60.3 µM (active) in assay [4]; 4.79 µM (active) and 7.7 µM (active) in assay [5]. Moreover, the Potency entry in assay [2] and in assay [3] was “inactive” in each case. Moreover, the outcome in assay [6], in assay [7], in [8], in assay [9], in assay [10] and in [11] was inactive. Also, the result in assay [12], in [13], in [14], in [15] and in assay [16] was inactive.
In the case of `CC(C)(c1ccccc1)c1cc(-n2nc3ccccc3n2)c(O)c(C(C)(C)c2ccccc2)c1`, the Potency entry in assay [1], in assay [2], in [3], in assay [4], in assay [17] and in [19] was “inactive” throughout. In [20], the Potency result was “inactive”. Besides, the result in assay [6], in assay [7], in assay [18], in assay [8], in [9] and in assay [11] was inactive. In addition, the compound was classed as inactive in [12], in [13], in assay [14], in [15] and in assay [16].
As to `CCCCC(CC)COC(=O)c1c(Br)c(Br)c(Br)c(Br)c1C(=O)OCC(CC)CCCC` (centres undefined), the Potency entry in [1], in assay [2], in [3], in [4], in assay [17] and in [20] was “inactive” each time. Moreover, the compound was called inactive in [6], in assay [7], in assay [8], in assay [9], in assay [11] and in assay [12]. Also, the compound was called inactive in [13], in [14], in assay [15] and in [16]. Further, the Potency in [19] is 33.8 µM (active).
As to `CCCCCCCCn1sccc1=O`, the Potency in assay [1] was 12.2 µM (active) and 25.5 µM (active); in [4] it was 54.6 µM (active); in [5] it was 30.7 µM (active) and 64.1 µM (active); in assay [20], 49.1 µM (active) and 36.3 µM (active). Further, the Potency result in assay [2], in assay [17] and in assay [19] was “inactive” in each case. Also, the outcome in [6], in assay [7], in assay [18], in assay [8], in [9] and in assay [10] was inactive. Besides, the compound was classed as inactive in assay [11], in assay [12], in assay [13], in assay [14] and in assay [16].
For `CC[N+]1(C)CCCC(OC(=O)C(O)(c2ccccc2)c2ccccc2)C1` (centres undefined), the Potency result in assay [1], in assay [2], in assay [4], in assay [17], in assay [5] and in assay [19] was “inactive” in each case. In addition, in assay [20], the Potency entry was “inactive”. The compound was called inactive in assay [6], in [7], in assay [18], in [8], in assay [9] and in assay [10]. Further, the compound was called inactive in assay [11], in assay [12], in assay [13], in assay [14] and in [16].
In the case of `O=C(Cl)OCCOCCOC(=O)Cl`, the Potency entry in assay [1], in assay [2], in [3], in [4], in assay [19] and in assay [20] was “inactive” in each case. Moreover, the result in assay [6], in [7], in assay [18], in [8], in [9] and in assay [10] was inactive. Besides, the result in assay [11], in assay [12], in assay [13], in assay [14], in assay [15] and in [16] was inactive.
As for `CC(C)C1(C)N=C(c2ncccc2C(=O)O)NC1=O` (centres undefined), the Potency entry in assay [1], in [2], in assay [3], in assay [4], in assay [17] and in assay [19] was “inactive” in each case. Moreover, the Potency entry in [20] is “inactive”. In addition, the call in assay [6], in assay [7], in [18], in assay [8], in assay [9] and in [10] was inactive. The compound was called inactive in [11], in assay [12], in [13], in assay [14] and in assay [16].
Take `COc1cc(C[C@@H](C)N)c(OC)cc1Br`: the Potency entry in assay [1], in assay [3], in [4] and in [17] was “inactive” throughout. Also, the outcome in assay [6], in [7], in [18], in assay [8], in assay [9] and in assay [10] was inactive. The result in assay [11], in [12], in [13], in [14], in [15] and in assay [16] was inactive.
